In article PMC7862700, “An all-to-all approach to the identification of sequence-specific readers for epigenetic DNA modifications on cytosine”:

Columns and labels:
Experiment in all cases: DAPPL (digital affinity profiling via proximity ligation, sequencing); 10 mM Tris-HCl pH 7.5, 50 mM NaCl, 1 mM DTT, 4% glycerol, room temperature, 30 min; GST-TFs on glutathione beads, 16-mer random dsDNA library, 0.1% formaldehyde crosslink after washing; high values mean tight binding
FLI1 = target: T1, FLI1 (Homo sapiens, UniProt Q01543 1-452); conditions: protein: recombinant; tags: N-terminal GST; dsDNA, one strand shown
T1 sequence: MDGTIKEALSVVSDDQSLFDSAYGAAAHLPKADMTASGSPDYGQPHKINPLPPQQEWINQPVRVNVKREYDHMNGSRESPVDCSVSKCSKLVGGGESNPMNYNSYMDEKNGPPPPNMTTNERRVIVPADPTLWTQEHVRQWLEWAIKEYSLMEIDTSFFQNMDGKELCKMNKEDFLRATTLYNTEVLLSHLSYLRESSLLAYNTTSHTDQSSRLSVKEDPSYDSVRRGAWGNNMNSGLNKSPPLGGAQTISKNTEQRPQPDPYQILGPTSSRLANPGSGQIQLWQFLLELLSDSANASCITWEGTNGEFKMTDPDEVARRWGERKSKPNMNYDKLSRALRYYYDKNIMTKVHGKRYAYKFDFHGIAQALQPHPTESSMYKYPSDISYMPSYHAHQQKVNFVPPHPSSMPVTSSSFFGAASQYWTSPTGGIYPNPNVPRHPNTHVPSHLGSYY
Outline: (§1)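 A tag-only sample was pooled with DNA-barcoded human transcription factors that had been expressed in yeast as GST fusions and captured on glutathione beads. The pools were incubated for 30 min at room temperature with 200 nmole of a random double-stranded 16-mer DNA library in Tris/NaCl/DTT/glycerol buffer, then washed, crosslinked with 0.1% formaldehyde, proximity-ligated (BsaI/T4 ligase, 1 h, 37 °C), PCR-amplified and sequenced on an Illumina NextSeq500. Binding signal is each hexamer's read frequency for a factor divided by its frequency for the tag-only sample.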

ELK1 = target: T2, ELK1 (Homo sapiens, UniProt P19419 1-428); conditions: protein: recombinant; tags: N-terminal GST; dsDNA, one strand shown
T2 sequence: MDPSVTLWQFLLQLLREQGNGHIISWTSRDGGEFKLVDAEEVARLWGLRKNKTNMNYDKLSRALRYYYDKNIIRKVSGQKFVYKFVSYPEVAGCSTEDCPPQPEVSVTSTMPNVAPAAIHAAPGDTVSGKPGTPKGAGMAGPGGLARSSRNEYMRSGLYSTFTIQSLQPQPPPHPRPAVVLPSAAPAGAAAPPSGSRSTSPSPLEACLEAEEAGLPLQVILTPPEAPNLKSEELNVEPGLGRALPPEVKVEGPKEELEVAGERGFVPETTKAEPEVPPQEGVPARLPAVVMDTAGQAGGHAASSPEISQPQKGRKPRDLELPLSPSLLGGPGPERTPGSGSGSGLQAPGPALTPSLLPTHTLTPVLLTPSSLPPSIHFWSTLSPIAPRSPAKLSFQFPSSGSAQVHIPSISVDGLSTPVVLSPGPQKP
Outline: as §1

GABPA = target: T3, GABPA (Homo sapiens, UniProt Q06546 1-454); conditions: protein: recombinant; tags: N-terminal GST; dsDNA, one strand shown
T3 sequence: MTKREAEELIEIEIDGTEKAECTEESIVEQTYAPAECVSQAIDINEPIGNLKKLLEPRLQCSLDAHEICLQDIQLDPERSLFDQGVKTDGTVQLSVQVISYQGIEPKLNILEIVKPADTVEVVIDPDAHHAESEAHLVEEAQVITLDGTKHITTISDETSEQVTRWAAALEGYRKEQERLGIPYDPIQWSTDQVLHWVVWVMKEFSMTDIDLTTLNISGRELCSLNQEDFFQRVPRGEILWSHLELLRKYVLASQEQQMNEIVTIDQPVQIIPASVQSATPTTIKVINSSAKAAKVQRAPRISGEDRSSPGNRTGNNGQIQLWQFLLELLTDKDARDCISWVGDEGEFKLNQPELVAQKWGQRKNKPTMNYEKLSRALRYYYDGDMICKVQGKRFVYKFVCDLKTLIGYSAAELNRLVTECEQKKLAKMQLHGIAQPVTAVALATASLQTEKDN
Outline: as §1

ERG = target: T4, ERG (Homo sapiens, UniProt P11308 1-479); conditions: protein: recombinant; tags: N-terminal GST; dsDNA, one strand shown
T4 sequence: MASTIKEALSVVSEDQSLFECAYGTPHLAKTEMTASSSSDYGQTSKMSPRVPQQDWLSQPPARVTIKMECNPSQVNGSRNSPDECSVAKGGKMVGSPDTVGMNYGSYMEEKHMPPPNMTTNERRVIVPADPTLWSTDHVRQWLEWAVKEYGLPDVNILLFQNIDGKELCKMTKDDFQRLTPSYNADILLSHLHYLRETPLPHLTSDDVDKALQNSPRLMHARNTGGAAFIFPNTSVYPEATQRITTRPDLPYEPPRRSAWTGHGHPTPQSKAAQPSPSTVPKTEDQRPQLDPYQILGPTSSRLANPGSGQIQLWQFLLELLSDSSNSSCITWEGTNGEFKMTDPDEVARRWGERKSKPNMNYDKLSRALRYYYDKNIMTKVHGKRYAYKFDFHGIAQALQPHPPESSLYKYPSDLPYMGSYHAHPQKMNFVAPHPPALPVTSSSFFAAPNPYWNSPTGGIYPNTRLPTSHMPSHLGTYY
Outline: as §1

ELF1 = ELF1 (Homo sapiens, UniProt P32519 1-619); conditions: protein: recombinant; tags: N-terminal GST; dsDNA, one strand shown
Outline: as §1

EHF = target: T5, EHF (Homo sapiens, UniProt Q9NZC4 1-300); conditions: protein: recombinant; tags: N-terminal GST; dsDNA, one strand shown
T5 sequence: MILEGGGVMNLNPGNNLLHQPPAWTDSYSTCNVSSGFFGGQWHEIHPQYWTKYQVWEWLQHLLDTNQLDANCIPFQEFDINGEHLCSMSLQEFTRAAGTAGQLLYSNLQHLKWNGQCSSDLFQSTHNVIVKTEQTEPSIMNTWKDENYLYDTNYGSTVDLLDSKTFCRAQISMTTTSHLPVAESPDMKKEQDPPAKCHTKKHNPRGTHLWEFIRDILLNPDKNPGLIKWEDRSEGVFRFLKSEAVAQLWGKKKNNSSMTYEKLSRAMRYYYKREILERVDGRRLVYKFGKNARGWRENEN
Outline: as §1

SPI1 = SPI1 (Homo sapiens, UniProt P17947 1-270); conditions: protein: recombinant; tags: N-terminal GST; dsDNA, one strand shown
Outline: as §1

SPIB = SPIB (Homo sapiens, UniProt Q01892 1-262); conditions: protein: recombinant; tags: N-terminal GST; dsDNA, one strand shown
Outline: as §1

ELK3 = target: T6, ELK3 (Homo sapiens, UniProt P41970 1-407); conditions: protein: recombinant; tags: N-terminal GST; dsDNA, one strand shown
T6 sequence: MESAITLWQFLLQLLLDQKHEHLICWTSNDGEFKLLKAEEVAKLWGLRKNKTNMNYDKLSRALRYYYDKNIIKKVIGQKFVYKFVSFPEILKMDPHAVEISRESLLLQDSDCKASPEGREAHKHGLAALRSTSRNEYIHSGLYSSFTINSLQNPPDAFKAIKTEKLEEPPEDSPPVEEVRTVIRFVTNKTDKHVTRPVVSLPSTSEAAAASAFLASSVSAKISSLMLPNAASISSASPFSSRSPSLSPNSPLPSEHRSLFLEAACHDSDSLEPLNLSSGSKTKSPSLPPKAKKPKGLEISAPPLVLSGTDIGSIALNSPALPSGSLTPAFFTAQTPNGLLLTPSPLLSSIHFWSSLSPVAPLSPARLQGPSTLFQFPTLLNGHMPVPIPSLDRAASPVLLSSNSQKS
Outline: as §1

FEV = target: T7, FEV (Homo sapiens, UniProt Q99581 1-238); conditions: protein: recombinant; tags: N-terminal GST; dsDNA, one strand shown
T7 sequence: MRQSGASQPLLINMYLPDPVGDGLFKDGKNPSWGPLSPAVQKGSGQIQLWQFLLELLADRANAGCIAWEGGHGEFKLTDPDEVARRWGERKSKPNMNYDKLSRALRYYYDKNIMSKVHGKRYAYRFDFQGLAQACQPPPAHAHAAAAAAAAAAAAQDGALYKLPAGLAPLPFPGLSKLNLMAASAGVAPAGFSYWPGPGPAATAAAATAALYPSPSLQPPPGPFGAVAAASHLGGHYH
Outline: as §1

ETV5 = ETV5 (Homo sapiens, UniProt P41161 1-510); conditions: protein: recombinant; tags: N-terminal GST; dsDNA, one strand shown
Outline: as §1

HSF1 = HSF1 (Homo sapiens, UniProt Q00613 1-529); conditions: protein: recombinant; tags: N-terminal GST; chain copies: 3; dsDNA, one strand shown
Outline: as §1

SPIC = target: T8, SPIC (Homo sapiens, UniProt Q8N5J4 1-248); conditions: protein: recombinant; tags: N-terminal GST; dsDNA, one strand shown
T8 sequence: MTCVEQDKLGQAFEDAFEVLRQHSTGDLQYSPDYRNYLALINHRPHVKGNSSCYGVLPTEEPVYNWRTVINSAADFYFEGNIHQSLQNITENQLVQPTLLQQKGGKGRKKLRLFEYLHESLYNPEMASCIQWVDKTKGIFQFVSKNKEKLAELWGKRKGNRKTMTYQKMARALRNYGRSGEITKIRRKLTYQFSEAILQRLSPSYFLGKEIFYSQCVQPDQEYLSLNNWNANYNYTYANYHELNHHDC
Outline: as §1

ELF4 = ELF4 (Homo sapiens, UniProt Q99607 1-663); conditions: protein: recombinant; tags: N-terminal GST; dsDNA, one strand shown
Outline: as §1

ETV2 = target: T9, ETV2 (Homo sapiens, UniProt O00321 1-342); conditions: protein: recombinant; tags: N-terminal GST; dsDNA, one strand shown
T9 sequence: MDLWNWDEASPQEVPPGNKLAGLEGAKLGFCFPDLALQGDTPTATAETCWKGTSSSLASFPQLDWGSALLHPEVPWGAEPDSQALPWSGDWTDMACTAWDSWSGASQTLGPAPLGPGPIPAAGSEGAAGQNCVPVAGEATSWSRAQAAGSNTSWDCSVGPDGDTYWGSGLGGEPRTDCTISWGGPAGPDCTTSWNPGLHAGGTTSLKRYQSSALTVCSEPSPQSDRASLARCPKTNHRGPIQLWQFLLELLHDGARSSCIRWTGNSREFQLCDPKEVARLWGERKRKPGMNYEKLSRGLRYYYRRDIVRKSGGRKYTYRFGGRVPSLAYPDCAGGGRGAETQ
Outline: as §1

ELF3 = target: T10, ELF3 (Homo sapiens, UniProt P78545 1-371); conditions: protein: recombinant; tags: N-terminal GST; dsDNA, one strand shown
T10 sequence: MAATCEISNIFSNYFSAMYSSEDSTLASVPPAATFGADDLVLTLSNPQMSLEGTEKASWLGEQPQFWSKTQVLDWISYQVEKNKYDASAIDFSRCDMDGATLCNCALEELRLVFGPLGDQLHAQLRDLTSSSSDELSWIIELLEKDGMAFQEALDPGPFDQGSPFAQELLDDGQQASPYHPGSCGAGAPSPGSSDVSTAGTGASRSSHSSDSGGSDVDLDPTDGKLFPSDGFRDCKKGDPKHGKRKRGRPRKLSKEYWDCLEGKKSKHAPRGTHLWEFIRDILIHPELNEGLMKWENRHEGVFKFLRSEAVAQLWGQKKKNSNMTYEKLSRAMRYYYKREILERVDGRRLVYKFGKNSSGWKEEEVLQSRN
Outline: as §1

CRX = CRX (Homo sapiens, UniProt O43186 1-299); conditions: protein: recombinant; tags: N-terminal GST; dsDNA, one strand shown
Outline: as §1

ETV1 = ETV1 (Homo sapiens, UniProt P50549 1-477); conditions: protein: recombinant; tags: N-terminal GST; dsDNA, one strand shown
Outline: as §1

Sequence of ELF1 (P32519 whole entry): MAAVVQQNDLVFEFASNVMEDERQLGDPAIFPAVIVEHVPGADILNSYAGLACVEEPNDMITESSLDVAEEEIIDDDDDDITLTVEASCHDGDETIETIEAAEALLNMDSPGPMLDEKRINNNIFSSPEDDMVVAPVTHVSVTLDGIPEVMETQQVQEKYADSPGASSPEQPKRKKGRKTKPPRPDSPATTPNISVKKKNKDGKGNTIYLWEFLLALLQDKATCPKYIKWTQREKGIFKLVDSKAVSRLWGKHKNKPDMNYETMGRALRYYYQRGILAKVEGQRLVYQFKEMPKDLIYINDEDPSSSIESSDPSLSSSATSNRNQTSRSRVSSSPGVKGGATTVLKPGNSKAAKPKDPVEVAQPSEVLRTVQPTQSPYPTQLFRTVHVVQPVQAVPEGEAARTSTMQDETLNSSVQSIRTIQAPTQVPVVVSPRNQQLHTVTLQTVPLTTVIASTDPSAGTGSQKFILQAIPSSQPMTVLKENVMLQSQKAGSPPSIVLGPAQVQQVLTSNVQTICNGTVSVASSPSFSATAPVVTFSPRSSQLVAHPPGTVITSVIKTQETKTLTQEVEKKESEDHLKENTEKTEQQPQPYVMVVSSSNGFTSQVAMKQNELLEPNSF
Sequence of ELF4 (Q99607 whole entry): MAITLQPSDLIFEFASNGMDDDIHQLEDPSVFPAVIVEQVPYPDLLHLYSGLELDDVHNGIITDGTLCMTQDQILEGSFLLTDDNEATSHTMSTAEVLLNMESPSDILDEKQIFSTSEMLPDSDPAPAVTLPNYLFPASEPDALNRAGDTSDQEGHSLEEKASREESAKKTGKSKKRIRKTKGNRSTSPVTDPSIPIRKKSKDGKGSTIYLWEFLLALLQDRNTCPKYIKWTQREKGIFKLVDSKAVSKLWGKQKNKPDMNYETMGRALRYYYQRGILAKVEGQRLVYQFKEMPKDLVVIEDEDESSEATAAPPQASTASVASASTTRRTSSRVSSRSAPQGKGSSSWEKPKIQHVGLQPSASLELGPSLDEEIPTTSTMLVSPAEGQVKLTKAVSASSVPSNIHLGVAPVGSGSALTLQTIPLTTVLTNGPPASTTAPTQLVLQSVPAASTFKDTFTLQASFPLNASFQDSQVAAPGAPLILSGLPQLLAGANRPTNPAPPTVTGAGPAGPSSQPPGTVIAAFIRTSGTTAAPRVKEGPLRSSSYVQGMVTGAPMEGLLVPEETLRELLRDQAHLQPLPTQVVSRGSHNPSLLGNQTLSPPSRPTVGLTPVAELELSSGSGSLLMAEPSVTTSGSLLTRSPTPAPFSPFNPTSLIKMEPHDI
Sequence of CRX (O43186 whole entry): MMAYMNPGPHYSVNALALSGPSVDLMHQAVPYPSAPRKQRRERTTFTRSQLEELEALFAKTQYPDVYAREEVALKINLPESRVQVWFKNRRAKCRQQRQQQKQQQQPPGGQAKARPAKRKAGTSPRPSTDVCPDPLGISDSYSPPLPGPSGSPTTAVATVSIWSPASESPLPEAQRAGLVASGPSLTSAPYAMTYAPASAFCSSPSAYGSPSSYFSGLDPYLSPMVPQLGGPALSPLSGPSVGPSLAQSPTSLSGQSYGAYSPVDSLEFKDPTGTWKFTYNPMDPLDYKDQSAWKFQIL
Sequence of HSF1 (Q00613 whole entry): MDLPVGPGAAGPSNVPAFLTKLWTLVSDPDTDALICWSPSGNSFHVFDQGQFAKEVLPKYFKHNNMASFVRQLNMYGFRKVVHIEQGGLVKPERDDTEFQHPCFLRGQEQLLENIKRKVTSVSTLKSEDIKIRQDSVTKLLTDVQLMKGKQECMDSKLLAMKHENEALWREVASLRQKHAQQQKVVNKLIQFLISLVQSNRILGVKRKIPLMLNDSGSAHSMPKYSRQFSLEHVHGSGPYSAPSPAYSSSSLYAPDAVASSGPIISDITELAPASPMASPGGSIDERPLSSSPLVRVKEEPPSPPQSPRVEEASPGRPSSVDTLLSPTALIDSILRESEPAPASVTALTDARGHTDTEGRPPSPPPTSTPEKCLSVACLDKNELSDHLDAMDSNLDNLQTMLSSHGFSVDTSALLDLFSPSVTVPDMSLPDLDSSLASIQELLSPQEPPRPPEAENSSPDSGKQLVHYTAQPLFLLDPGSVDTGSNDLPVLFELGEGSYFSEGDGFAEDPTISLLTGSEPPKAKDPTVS
Sequence of ETV1 (P50549 whole entry): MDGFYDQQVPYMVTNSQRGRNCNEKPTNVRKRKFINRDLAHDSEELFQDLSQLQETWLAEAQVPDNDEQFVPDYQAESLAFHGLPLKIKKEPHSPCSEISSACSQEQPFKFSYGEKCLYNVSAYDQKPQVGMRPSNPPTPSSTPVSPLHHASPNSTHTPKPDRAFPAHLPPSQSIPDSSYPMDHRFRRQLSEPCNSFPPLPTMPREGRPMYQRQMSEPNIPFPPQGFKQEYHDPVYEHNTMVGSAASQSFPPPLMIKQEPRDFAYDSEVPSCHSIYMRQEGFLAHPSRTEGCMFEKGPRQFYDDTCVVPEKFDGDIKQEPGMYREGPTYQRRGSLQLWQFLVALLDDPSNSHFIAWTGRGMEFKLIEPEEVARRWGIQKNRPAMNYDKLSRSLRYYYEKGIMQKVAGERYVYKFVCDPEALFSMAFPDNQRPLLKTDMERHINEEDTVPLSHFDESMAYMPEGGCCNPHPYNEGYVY
Sequence of SPIB (Q01892 whole entry): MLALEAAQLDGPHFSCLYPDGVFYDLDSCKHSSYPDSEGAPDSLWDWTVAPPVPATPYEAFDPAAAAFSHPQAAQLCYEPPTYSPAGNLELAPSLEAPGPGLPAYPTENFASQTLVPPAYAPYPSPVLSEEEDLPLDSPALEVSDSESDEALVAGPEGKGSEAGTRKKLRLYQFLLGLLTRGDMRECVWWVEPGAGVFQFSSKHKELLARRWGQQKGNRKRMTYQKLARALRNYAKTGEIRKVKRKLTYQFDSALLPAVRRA
Sequence of ETV5 (P41161 whole entry): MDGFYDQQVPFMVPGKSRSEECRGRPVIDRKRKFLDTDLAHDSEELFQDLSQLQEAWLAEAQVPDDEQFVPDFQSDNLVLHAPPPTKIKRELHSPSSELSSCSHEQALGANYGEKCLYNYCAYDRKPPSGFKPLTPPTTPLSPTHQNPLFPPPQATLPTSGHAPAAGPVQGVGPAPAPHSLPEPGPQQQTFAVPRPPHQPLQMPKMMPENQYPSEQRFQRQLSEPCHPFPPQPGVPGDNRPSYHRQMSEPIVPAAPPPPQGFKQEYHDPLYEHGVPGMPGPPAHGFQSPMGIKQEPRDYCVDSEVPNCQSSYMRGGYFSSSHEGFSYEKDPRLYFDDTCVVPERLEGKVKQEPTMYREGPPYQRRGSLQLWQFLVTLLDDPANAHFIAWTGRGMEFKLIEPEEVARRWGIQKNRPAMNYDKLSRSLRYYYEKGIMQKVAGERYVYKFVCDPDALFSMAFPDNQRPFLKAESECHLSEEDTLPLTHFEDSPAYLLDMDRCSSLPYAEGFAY

**Q.** Which results are given for TGATTC?
**A.** binding signal (FLI1): 1.12 fold enrichment (6-mer frequency, TF over GST control); binding signal (ELK1): 1.09 fold enrichment (6-mer frequency, TF over GST control); binding signal (GABPA): 1.1 fold enrichment (6-mer frequency, TF over GST control); binding signal (ERG): 1.08 fold enrichment (6-mer frequency, TF over GST control); binding signal (ELF1): 1.1 fold enrichment (6-mer frequency, TF over GST control); binding signal (EHF): 1.12 fold enrichment (6-mer frequency, TF over GST control); binding signal (SPI1): 1.06 fold enrichment (6-mer frequency, TF over GST control); binding signal (SPIB): 1.17 fold enrichment (6-mer frequency, TF over GST control); binding signal (ELK3): 1.02 fold enrichment (6-mer frequency, TF over GST control); binding signal (FEV): 1.03 fold enrichment (6-mer frequency, TF over GST control); binding signal (ETV5): 1.1 fold enrichment (6-mer frequency, TF over GST control); binding signal (HSF1): 1.18 fold enrichment (6-mer frequency, TF over GST control); binding signal (SPIC): 1.11 fold enrichment (6-mer frequency, TF over GST control); binding signal (ELF4): 1.07 fold enrichment (6-mer frequency, TF over GST control); binding signal (ETV2): 1.03 fold enrichment (6-mer frequency, TF over GST control); binding signal (ELF3): 1.12 fold enrichment (6-mer frequency, TF over GST control); binding signal (CRX): 1.12 fold enrichment (6-mer frequency, TF over GST control); binding signal (ETV1): 1.18 fold enrichment (6-mer frequency, TF over GST control)
